Most compounds without a hit are left out; they make up all but 10% or so of the library.
G9a inh – inhibitors of human histone lysine methyltransferase G9a; 350,000 tested, 8.8% active; G9a H3K9 monomethylation, AlphaScreen, 2 h; Potency, µM (doses to about 102 µM), inactives show at the highest dose activity, negative = inhibition, actives largely listed as inhibitors; Q96KQ7; note: potency is the fitted concentration of half-maximal effect; nearly all actives have a fitted effect of over 75% in size
Target sequence (Q96KQ7 913-1193 limits assumed): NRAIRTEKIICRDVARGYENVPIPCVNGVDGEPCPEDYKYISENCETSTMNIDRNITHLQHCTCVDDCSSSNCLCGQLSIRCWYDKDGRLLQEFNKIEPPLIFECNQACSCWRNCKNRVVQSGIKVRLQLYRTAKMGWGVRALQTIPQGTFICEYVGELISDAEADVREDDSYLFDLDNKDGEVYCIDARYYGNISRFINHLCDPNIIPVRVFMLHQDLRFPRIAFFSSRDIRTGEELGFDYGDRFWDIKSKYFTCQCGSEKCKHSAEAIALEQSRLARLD
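G9a (20 nM) preincubated 15 min RT with compounds, then 500 nM biotinylated H3K9 peptide and 20 uM SAM added; 2 h RT reaction. Monomethyl-H3K9 product detected by AlphaScreen with anti-H3K9me1 antibody, streptavidin donor and anti-rabbit IgG acceptor beads.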
Sfp PPTase inh – blocks B. subtilis Sfp PPTase activity | Q9F4F7 | Potency, µM, for the others: largest response in the series, negative = inhibition, actives largely listed as inhibitors | 310,000 tested, 3.5% active | Biochemical Sfp PPTase activity, qHTS;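 note: the enzyme is Sfp with the accession as filed and its product quenches rhodamine fluorescence; potency is the fitted concentration of half-maximal effect; 0% = enzyme reaction without inhibitor and -100% = no enzyme wells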
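After 15 min at room temperature with compound, 15 nM Sfp received 5 uM rhodamine-CoA plus 12.5 uM BHQ-2-ybbR (50 mM Hepes pH 7.6, 10 mM MgCl2). Rate came from the fluorescence difference over 30 min, ex 525/em 598 nm.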
PLK1 PBD block – blocks phosphopeptide binding to human PLK1 polo-box domain | P53350 | Plk1 PBD binding of FITC phosphopeptide, fluorescence polarization | Potency, µM, for inactives: max response, negative = inhibition, most hits filed as inhibitors | 360,000 tested, 2.8% active | AID 720504; note: potency is the fitted concentration of half-maximal effect; series mostly up to about 57 µM; nearly all actives have a fitted effect of over 65% in size
VDR inh – inhibitors of human vitamin D receptor; Potency, µM, for inactives: max response, negative = inhibition, usual class: inhibitors; 400,000 tested, 0.93% active; VDR-SRC2-3 peptide fluorescence polarization, 2 h; AID 504847; note: potency is the fitted concentration of half-maximal effect
Target sequence (P11473 whole entry, looked up): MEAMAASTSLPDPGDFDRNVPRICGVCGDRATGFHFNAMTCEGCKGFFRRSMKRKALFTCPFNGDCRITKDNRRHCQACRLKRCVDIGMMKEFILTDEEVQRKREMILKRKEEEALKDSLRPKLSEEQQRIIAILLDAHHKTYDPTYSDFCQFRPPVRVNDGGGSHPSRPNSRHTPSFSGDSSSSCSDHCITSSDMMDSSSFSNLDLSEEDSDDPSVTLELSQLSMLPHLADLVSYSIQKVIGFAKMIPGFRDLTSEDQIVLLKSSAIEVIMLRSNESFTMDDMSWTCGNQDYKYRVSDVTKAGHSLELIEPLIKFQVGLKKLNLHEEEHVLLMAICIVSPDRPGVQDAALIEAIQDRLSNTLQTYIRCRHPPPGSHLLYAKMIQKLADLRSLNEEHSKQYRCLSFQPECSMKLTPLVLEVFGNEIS
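Two reagent solutions held at 4 deg C in the dark were dispensed, compounds pinned at 23 nl, and the mixture incubated 2 h at room temperature. Read-out: fluorescence polarization of VDR–SRC2-3 peptide binding.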
CCT modulator – cytosolic chaperonin activity modulation | purified chaperonin ATPase assay, HTRF ADP detection, 30 min | activity change, % (no concentration beside the values), hits read low | 360,000 tested, 0.3% active | AID 651819; in the data active = activity change below about -30%
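First, chaperonin was dispensed at 40 nM or 20 nM final depending on batch activity. Next, compounds were pinned at 76 uM and ATP added at 10 uM. After 30 min at 37 °C, ADP detection reagents ran 30 min at ambient temperature.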
Mm-Cpn inhibitor – M. maripaludis TRiC chaperonin inhibition | purified Mm-Cpn ATPase, ADP Transcreener TR-FRET | Potency, µM (titrated, usually from 76.9 µM), without a hit: at the top dose activity, negative = inhibition, actives largely listed as inhibitors | 330,000 tested, 0.031% active | AID 504842; note: potency is the fitted concentration of half-maximal effect; nearly all actives have a fitted effect of over 80% in size
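Measured: ADP formation by purified Mm-CPN. Conditions: 25 nM protein, 10 uM ATP, Tris pH 7.4 with Mg2+, K+ and DTT, 37°C for 30 min. Detection: Transcreener HTRF after 30 min at room temperature.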
An asterisk follows results filed as active; ? = inconclusive; . = no result shown; [ ] = another dose, or the depositor's remark. Unless noted, calls come from the whole dose curve; as a rule, active = well fitted curve in the direction sought with a large enough effect; inconclusive = small, poorly fitted or top-dose-only effect, or another doubt; inactive = no such curve, though single readings can be large; an effect the other way counts as inactive or inconclusive. Unless noted, % is set by controls: 0 for no effect and ±100 for the full control effect.

SMILES	G9a inh	Sfp PPTase inh	PLK1 PBD block	VDR inh	CCT modulator	Mm-Cpn inhibitor
Oc1ccc(Cl)cc1N=Nc1ccccc1	22µM*	16%	0%	10%	1	0%
CCN1CCN(c2cc(C)c3cc(NC(=O)CCC(=O)N4CCN(c5ccccc5)CC4)ccc3n2)CC1	79µM*	14%	-11%	7%	-2	1%
Cc1cc(/C=C2/C(=O)NN(c3ccccc3)C2=O)c(C)n1-c1cccc(O)c1	22µM*	-19%	-24%	11%	-3	-2%
O=C(/C=C/c1ccc(F)cc1)NC(=S)N1CCCCC1c1cccnc1 (stereo unspecified)	?	50µM*	?	14%	-2	1%
COc1ccc(C2NC(=O)C(C#N)=C(S)N2c2ccc(C)cc2)cc1OC (stereo unspecified)	45µM*	32µM*	?	32µM*	-3	0%
Cc1c(CC(=O)N[C@H](C(=O)O)C(C)C)c(=O)oc2cc3c(cc12)CCC(C)(C)O3	-29%	6%	21µM*	?	-1	-4%
CC(=O)c1ccc(OCC(O)CN2CCN(CCO)CC2)cc1 (stereo unspecified)	-18%[59 µM]	19%	-4%	15%	-1	0%
N#Cc1ccsc1NC(=O)CN1CCN(c2ccccc2)CC1	-2%[59 µM]	13%	-2%	-13%	-1	-4%
Cc1ccccc1N/N=C/c1ccc(C#N)cc1	10µM*	12%	-5%	-7%	-4	-2%
COc1ccc(C(c2sc3nc(C)nn3c2O)N2CCC(C(N)=O)CC2)cc1OC (stereo unspecified)	50µM*	5%	-4%	-17%	-4	-2%
COc1cccc(C2C(C#N)=C(N)Oc3c2oc(CO)cc3=O)c1OC (stereo unspecified)	?	-11%	-6%	1%	-1	0%
CCOC(=O)c1cccc(Nc2ccc3cc(S(=O)(=O)N4CCCCC4)ccc3n2)c1	-6%[59 µM]	.	.	16%	.	.
COc1ccccc1NC(=O)c1ccccc1NS(=O)(=O)c1cccs1	50µM*	7%	-6%	-8%	-1	2%
O=C(O)c1c(C(=O)N2N=C3/C(=C/c4ccccc4)CCCC3C2c2ccccc2)cccc1[N+](=O)[O-] (stereo unspecified)	50µM*	-26%	?	-8%	-2	-6%
C/C(=N\NC(=S)Nc1ccc(C)cc1)c1cccc(N)c1	45µM*	29%	-12%	-12%	1	0%
COC(=O)C1CCN(C(c2ccc(OC)c(OC)c2)c2sc3nc(C)nn3c2O)CC1 (stereo unspecified)	?	20%	2%	-8%	0	1%
CC(=O)OC1CC[C@@]2(C)C(CC[C@@]3(C)C2CC=C2C4CC(C)(C)CC[C@]4(C)CC[C@@]23C)C1(C)C (stereo partly specified)	-35%[2.33 µM]	11%	.	-11%	.	.
O=C(CN1C(=O)c2cccnc2Oc2ccc(Cl)cc21)NCCCN1CCCCC1	-2%[59 µM]	.	.	1%	.	.
CC1(C)Cc2c(c(-c3ccco3)nc3sc4c(NCCO)ncnc4c23)CO1	?	50µM*	-10%	-5%	-4	-1%
NC(=O)CSc1ncc2c(n1)-c1ccccc1N(Cc1ccccc1)S2(=O)=O	7%[59 µM]	.	.	3%	.	.
Cc1ccc(NC(=O)CN2C(=O)c3cccnc3Sc3ccccc32)cc1C	15%[59 µM]	.	.	7%	.	.
Cc1[nH]n(-c2ccccc2)c(=O)c1C=Nc1ccc(S(=O)(=O)Nc2nccs2)cc1	?	15%	24µM*	3%	-1	0%
COc1ccc(CCn2c(=N)c(C(=O)N3CCN(C)CC3)cc3c(=O)n4ccccc4nc32)cc1	40µM*	1%	-3%	-1%	-1	1%
COc1ccc(OC)c(C2=NS(=O)(=O)N(C)C(C(=O)Nc3ccc(F)cc3F)=C2)c1	-13%	6%	30µM*	?	-1	1%
Cc1ccccc1Cn1c(=O)n(CCc2ccccc2)c(=O)c2c(C)c(C)sc21	-1%[59 µM]	.	.	2%	.	.
SMILES	G9a inh	Sfp PPTase inh	PLK1 PBD block	VDR inh	CCT modulator	Mm-Cpn inhibitor
CC(C)(C)C(=O)[C@@H]1[C@@H]2C(=O)N(C3CCCCC3)C(=O)[C@@H]2[C@H]2c3ccccc3C=CN12	10µM*	-18%	27µM*	27%	-2	-3%
CCc1cccc(CC)c1NC(=O)c1ccc2c(c1)CCN2S(=O)(=O)c1ccccc1	2.5µM*	.	.	-6%	.	.
COC(=O)c1ccc(C(NC(=O)OCc2ccccc2)/C(=C/[C@@H](C)C(=O)N[C@@H](CO)Cc2ccccc2)c2cccnc2)cc1 (stereo partly specified)	.	10%	.	.	.	.
O=C(Nc1cccc(-c2cn3c(n2)SCC3)c1)c1ccc2ccccc2n1	8.9µM*	0%	-9%	3%	-3	-5%
Cc1cc(C)nc(SCC(=O)c2ccc(O)c(O)c2)n1	1.8µM*	?	-12%	8%	-1	3%
CN(C)CCCNc1cc(C(C)(C)C)nc2c(-c3ccc(Cl)cc3)cnn12	4%	32µM*	3%	3%	-1	0%
CCCCCCCCCCCCCC(=O)OCC(COP(=O)([O-])OCC[N+](C)(C)C)OC(=O)CCCCCCCCCCCCC (stereo unspecified)	-11%[12.7 µM]	10%	.	0%	.	.
CCNC(=O)/C(C#N)=C/c1c(N2CCN(c3ccccc3)CC2)nc2c(C)cccn2c1=O	-13%[2.33 µM]	16%	-21%	-13%	-1	-1%
CC(C)CC(=O)N1CCC(N2CCN(c3ccccc3)CC2)CC1	.	-2%	30µM*	?	-2	0%
O=C(Cn1nc(CNc2ccc(Br)cc2)[n+]2c1CCCCC2)c1ccc([N+](=O)[O-])cc1	71µM*	56µM*	-16%	-18%	-2	1%
CCCc1cc(=O)[nH]c(SCC(=O)N2CCCc3ccccc32)n1	10%	2%	21µM*	-14%	2	-8%
Cc1ccc(/C=C/C(=O)N2CC(=O)Nc3ccccc32)o1	?	7.1µM*	-19%	-10%	-1	-1%
O=C(COc1ccc(Cl)cc1)Nc1ccc(-c2nc3ccccc3s2)c(O)c1	-29%[59 µM]	.	.	-4%	.	.
COc1ccc(OCC(=O)Nc2nnc3n2CCS3)cc1	?	.	.	10%	.	.
CCOc1ccc(C(C)=O)cc1N1C(=O)C2C3C=CC(C3=C(C)C)C2C1=O (stereo unspecified)	?	45µM*	-5%	-24%	1	-2%
COc1ccc2[nH]cc(CCNc3ccnc(-c4ccccc4C)n3)c2c1	3%[0.501 µM]	-29%	.	-28%	.	.
CCOc1ccc(CCNC(=O)c2ccc3c(=O)[nH]c4c(C(=O)NC(C)C)sc(=S)n4c3c2)cc1	45µM*	-4%	?	-1%	0	3%
Cc1ccc2nc(N(CCCN(C)C)C(=O)c3ccc(S(=O)(=O)N4CCc5ccccc5C4)cc3)sc2c1	71µM*	50µM*	5%	15%	1	-1%
COc1ccccc1NC(=O)c1oc2ccccc2c1NC(=O)C1CCCCC1	3%[59 µM]	.	.	-7%	.	.
CCOc1ccccc1C1C(C#N)=C(N)Oc2cc(C)n(Cc3ccccn3)c(=O)c21 (stereo unspecified)	50µM*	-13%	-7%	-9%	0	1%
O=C1C(Cl)=C(N2CCOCC2)C(=O)N1c1cccc(Cl)c1	?	-5%	-27%	25µM*	2	0%
Cc1ccc(Nc2c(-c3ccc(N4CCOCC4)cc3)nc3cccc(C)n23)cc1	?	.	.	-9%	.	.

Source: PubChem BioAssay (National Center for Advancing Translational Sciences (NCATS))
